Over roughly 33,000 sequences, “e-score” has its median near -0.05; the highest 2% begin near 0.38. Many of the other results were omitted from the sample, so the highest values are more common in it than they were.
Each sequence was assayed against T1, SIX1-Q177R homeodomain (human, UniProt Q15475 108-198, Q177R) (assay: universal protein binding microarray; Universal all-10-mer PBM (8x60K, AMADID 030236), 300 nM GST-tagged protein, Alexa Fluor 488 anti-GST; buffer, salt, pH and temperature not stated (as in Berger); high values mean tight binding). Settings: protein: ivt; tags: N-terminal GST; dsDNA, one strand shown.
T1 sequence: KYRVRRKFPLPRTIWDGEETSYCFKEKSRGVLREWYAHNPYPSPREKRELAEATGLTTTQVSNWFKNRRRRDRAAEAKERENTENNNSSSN
Outline: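 Binding of GST-tagged homeodomains is given as 8-mer E-scores from the Universal PBM Analysis Suite. The proteins were produced by in vitro transcription/translation, quantified by anti-GST western blot against a recombinant GST standard curve, and applied in duplicate at 300 nM final concentration to universal 'all 10-mer' protein binding microarrays (8×60K format).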

| Sequence | binding signal [E-score] |
| --- | --- |
| AGACACGC | 0.346 ± 0.00786 |
| TAAGTGTA | 0.373 ± 0.0287 |
| ACACGGGT | 0.4532 ± 0.00279 |
| CGGATCCA | 0.232 ± 0.0264 |
| AACACTAT | 0.295 ± 0.0435 |
| ACACTTGA | 0.376 ± 0.0165 |
| GCACACGC | 0.256 ± 0.0166 |
| ATGACCCC | 0.318 ± 0.0237 |
| GCACTATA | 0.191 ± 0.0272 |
| AGTGTTGG | 0.3564 ± 0.000735 |
| GATGACCC | 0.211 ± 0.0466 |
| AAGTGTCT | 0.346 ± 0.0141 |
| CGTGACCC | 0.211 ± 0.0247 |
| CACCCGAA | 0.276 ± 0.0248 |
| AACCCCGT | 0.174 ± 0.0274 |
| CACACACC | 0.389 ± 0.0305 |
| CTCGGACA | 0.171 ± 0.0363 |
| CTGACTCC | 0.2326 ± 0.00123 |
| CCCAAAAC | 0.193 ± 0.0284 |
| TGTAAGAA | 0.294 ± 0.0277 |
| CACGGAGG | 0.222 ± 0.0241 |
| ACGGGGGA | 0.208 ± 0.00871 |

| Sequence | binding signal [E-score] |
| --- | --- |
| ACACCTAC | 0.4555 ± 0.00215 |
| CCCGACCA | 0.204 ± 0.0179 |
| ACGTGGTG | 0.3594 ± 0.00155 |
| GGTGTTCA | 0.4614 ± 0.000559 |
| AGCACCGC | 0.288 ± 0.023 |
| CACTCGGC | 0.237 ± 0.0125 |
| CTACACAC | 0.297 ± 0.0318 |
| ACCAGATA | 0.162 ± 0.0127 |
| AATACCCC | 0.185 ± 0.00616 |
| AACAGGGG | 0.17 ± 0.00571 |
| GGGGTGGA | 0.159 ± 0.0262 |
| CACCCGAG | 0.297 ± 0.0235 |
| GGGTGGTA | 0.194 ± 0.0128 |
| TAACACAA | 0.216 ± 0.0241 |
| AGGTGTAT | 0.441 ± 0.0169 |
| CGTGTTAG | 0.38 ± 0.00955 |
| GGGTCACA | 0.202 ± 0.0391 |
| AACACCGA | 0.4686 ± 0.00331 |
| ACGACTCC | 0.309 ± 0.0346 |
| CGCACCCG | 0.245 ± 0.0361 |
| CCCCATAG | 0.209 ± 0.0311 |
| CCGGGTAC | 0.294 ± 0.0102 |

| Sequence | binding signal [E-score] |
| --- | --- |
| ATCCCGTG | 0.228 ± 0.0211 |
| GAGGTGCA | 0.192 ± 0.0287 |
| AACGTGTC | 0.3481 ± 0.00176 |
| AGTACCCA | 0.175 ± 0.0132 |
| CACCACTC | 0.322 ± 0.00333 |
| CACCAACG | 0.335 ± 0.0249 |
| TGTCCTAA | 0.241 ± 0.0454 |
| CCACACTC | 0.308 ± 0.014 |
| AGCACACT | 0.163 ± 0.0222 |
| CGTGATAC | 0.248 ± 0.0091 |
| CACGGGGA | 0.199 ± 0.0103 |
| CCTGACAC | 0.452 ± 0.00834 |
| CCCTTGTA | 0.2081 ± 0.00151 |
| TGTAGAAA | 0.225 ± 0.0216 |
| TACACTAA | 0.381 ± 0.0182 |
| CACGGGAG | 0.17 ± 0.0204 |
| TCTAGACA | 0.155 ± 0.0039 |
| TATACACA | 0.169 ± 0.034 |
| ACCCCTTC | 0.2425 ± 0.00198 |
| GCCTACGC | 0.167 ± 0.0292 |
| GGTGTACA | 0.4817 ± 0.00156 |
| ACACGTAC | 0.353 ± 0.00478 |

| Sequence | binding signal [E-score] |
| --- | --- |
| ACTGGGAG | 0.223 ± 0.0162 |
| CGGGGTTA | 0.22 ± 0.0181 |
| AGTGCGGA | 0.161 ± 0.0458 |
| GACACACC | 0.422 ± 0.0192 |
| AAGACACG | 0.35 ± 0.00553 |
| AACACTGT | 0.3445 ± 0.00205 |
| AGGTGTAG | 0.473 ± 0.00747 |
| CACACTCA | 0.21 ± 0.0192 |
| GGGGTGAC | 0.16 ± 0.0356 |
| CCCCCCAG | 0.162 ± 0.0223 |
| ATCCGAGG | 0.1653 ± 0.000757 |
| CTCCCCAA | 0.28 ± 0.0223 |
| TACCCTGA | 0.185 ± 0.0156 |
| CTGATCCC | 0.232 ± 0.00636 |
| GATAACAC | 0.4333 ± 0.00385 |
| AATCACAC | 0.348 ± 0.00368 |
| GTGGGACA | 0.171 ± 0.0189 |
| ACTGAGTG | 0.1766 ± 0.000721 |
| CGTAGCAC | 0.17194 ± 0.000163 |
| CCGGACGA | 0.185 ± 0.0376 |
| CGGTGTGC | 0.381 ± 0.0324 |

Source: article PMC10668032, “Altered binding affinity of SIX1-Q177R correlates with enhanced WNT5A and WNT pathway effector expression in Wilms tumor”
